SMILES strings stand for the structures. Results filed as inconclusive are left out. Where a call stands in place of a potency, no number is given. Values without a mark were called inactive. Calls of active or inactive are those of the source. Calls follow the shape of the dose curve; as a rule, active = well fitted inhibition curve with a large enough effect; inconclusive = small, poorly fitted or top-dose-only effect; inactive = flat fitted curve, though single readings scatter.

Sequence of Glutathione peroxidase 1 (Homo sapiens) (P07203 whole entry, looked up): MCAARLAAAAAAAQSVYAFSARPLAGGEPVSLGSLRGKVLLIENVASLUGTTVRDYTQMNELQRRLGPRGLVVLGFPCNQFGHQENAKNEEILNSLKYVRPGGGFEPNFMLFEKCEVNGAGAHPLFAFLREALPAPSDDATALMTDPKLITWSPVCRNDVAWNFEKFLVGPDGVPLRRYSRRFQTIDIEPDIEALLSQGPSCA

The assay deals with Glutathione peroxidase 1 (Homo sapiens) (UniProt P07203). The experiment in a line: Primary qHTS Assay for Inhibitors of Recombinant Selenoprotein Glutathione Peroxidase 1 (GPX1) (AID 1845191). Also: nearly all actives have a fitted effect of over 65% in size. Particulars: recombinant GPX1, GR-coupled NADPH fluorescence, 15 min; series mostly up to 48.8 µM; activity, negative = inhibition: at the top concentration. The text has this:
Assay Provider: Elias S.J. Arner MD PhD.
Department of Medical Biochemistry and Biophysics
Karolinska Institutet, Solna, Stockholm, Sweden
Selenoprotein glutathione peroxidases (GPX), like the ubiquitously expressed GPX1 and the ferroptosis modulator GPX4, enact their antioxidant activities by reducing hydroperoxides using glutathione. […] GPX1 and GPX4 inhibitors have thus shown promise as anti-cancer agents. Existing inhibitors are often promiscuous, or modulate GPX activity only indirectly, so novel direct inhibitors identified through screening against GPX1 and GPX4 could be valuable. Here, we developed optimized glutathione reductase (GR)-coupled GPX assays for the biochemical high-throughput screen (HTS) of almost 12,000 compounds with known mechanisms of action. Initial hits were triaged using a GR counter-screen, assessed for isoform specificity using a separate GPX2 assay, and were assessed for general selenocysteine-targeting activity using a thioredoxin reductase (TXNRD1) assay. With this suite of assays, we identified novel GPX1/GPX2- and GPX4-specific inhibitors and can here present a validated pipeline for future discovery research for selenoprotein-targeting agents.
SEQUENCE No. (e.g., 1, 2, 3, etc.); […] (e.g., Cells, Incubation, Reagent, etc.); VALUE; DESCRIPTION.
1; Reagent 1; 3 uL; GPx1 enzyme or no enzyme control in 1536-well, black, solid Greiner assay plate.
2; Compound; 25 nL; Kalypsis pin tool (Wako USA) equipped with a 1536-well pin head.
3; Incubation; 30 min; room temperature.
4; Reagent 2; 1 uL; 10 nM GPX1, 1 mM GSH, 0.5 mM CHP, 0.5 mM NADPH, 100 nM GR, 0.01% BSA substrate
5; Detection; Fluorescence; ViewLux microplate reader, excitation 340 nm and emission 450 nm.
6; Incubation; 15 min; room temperature.
7; Detection; Fluorescence; ViewLux microplate reader, excitation 340 nm and emission 450 nm.
NOTES (numbers refer to Sequence numbers above)
1. 3 uL of 16.66 nM GPX1 and 0.016% BSA in assay buffer (50 mM Tris-HCl, 2 mM EDTA (pH 7.5), 150 mM NaCl) was added to columns 3-48 of 1536-well assay plates using a BioRAPTR Flying Reagent Dispenser (Let's Go Robotics (LGR), Carlsbad, CA). A no-enzyme control (0.01% BSA in TES assay buffer) was added to columns 1-2.
2. 25 nL of test compounds and DMSO controls were added to each well with a pin tool (Kalypsys).
3. The assay plates were incubated for 30 minutes at room temperature.
4. 1 uL of master mix (500 nM glutathione reductase (GR), 5 mM reduced glutathione (GSH), 2.5 mM NADPH in assay buffer) was added. 1 uL of cumene hydroperoxide (CHP) ([2.5 mM] in 50% EtOH) was then added within 5 minutes to initiate the reaction. Final concentrations were: 10 nM GPX1, 1 mM GSH, 0.5 mM CHP, 0.5 mM NADPH, 100 nM GR, 0.01% BSA.
5. Initial fluorescence readout (t=0) at 340/450 nm was measured using a ViewLux multimodal detector (PerkinElmer, Waltham, MA).
7. Endpoint fluorescence readout (t=15) at 340/450 nm was measured 15 min after room temperature incubation.
(qHTS replaces the single test concentration by a dilution series.)
With `CN(C)CCNC(=O)COc1c2cccc1Cc1cccc(c1OCC(=O)NCCN(C)C)Cc1cccc(c1OCC(=O)NCCN(C)C)Cc1cccc(c1OCC(=O)NCCN(C)C)C2`, the outcome is “inactive [at 9.52 µM]”.
As to `O=C(/C=C/c1ccc2ccc(C(F)(F)F)cc2n1)c1ccncc1`, the “activity, negative = inhibition” value was -0.0904%.
As to `COC(=O)C1=C(C)NC(c2ncc(F)cc2F)=N[C@@H]1c1ccc(F)cc1Cl`, the outcome was inactive.
Regarding `COc1cc(-c2cn(C)c(=O)c3cnccc23)c(OC)cc1CN(C)C`, the result was inactive.
The same measure, in the same setting: as for `COC(=O)/C=C/C(=O)OC`, the entry is “inactive”; as for `CC(C)OC(=O)[C@H](C)N[P@](=O)(OC[C@H]1O[C@@H](n2ccc(=O)[nH]c2=O)[C@](C)(F)[C@@H]1O)Oc1ccccc1`, “inactive”.
Turning to `C[C@H]1CNC(=O)c2cnn3ccc(nc23)N[C@H](C)c2cc(F)ccc2O1`, the “activity, negative = inhibition” value was -8.54%.
As for `COc1cc2c3c(n(CCCN4CCOCC4)c(=O)c2cc1OC)-c1cc2c(cc1C3=O)OCO2`, the outcome was inactive.
Consider `C[C@H]1CNCCCN1S(=O)(=O)c1cccc2cncc(F)c12`, for which the Potency result is “inactive”.
Consider `COc1cc2c(Oc3ccc4[nH]c(C)cc4c3F)ccnc2cc1OCC1(N)CC1`, for which the “activity, negative = inhibition” value is -3.93%.
As for `COC(=O)N(CC(=O)O)Cc1cccc(OCc2nc(-c3ccc(Cl)cc3)oc2C)c1`, the outcome was inactive.
The same measure, in the same setting: as for `N=C(N)c1ccc2nc(-c3cc(CC(=O)N[C@@H](CC(=O)O)C(=O)O)cc(-c4cc(S(N)(=O)=O)ccc4O)c3O)[nH]c2c1`, the entry is “inactive”.
Turning to `CN(Cc1ccc(/C=C/C(=O)NO)cc1)CC12CC3CC(CC(C3)C1)C2`, the “activity, negative = inhibition” value is -0.592%.
In the case of `CONC(=O)Nc1ccc(-c2sc3c(c2CN(C)Cc2ccccc2)c(=O)n(-c2ccccc2)c(=O)n3Cc2c(F)cccc2F)cc1`, the result was inactive.
On the same count and under the same terms, as for `O=C(/C=C/N1C[C@H]2C[C@@H]1CN2c1ccccn1)c1ccccc1O`, the entry is “inactive”.
Consider `Nc1nc(F)nc2c1ncn2[C@@H]1O[C@H](COP(=O)(O)O)[C@@H](O)[C@@H]1O`, for which the Potency entry is “inactive”.
As to `CC[C@H]1OC(=O)[C@H](C)C(=O)[C@H](C)[C@@H](O[C@H]2O[C@H](C)C[C@H](N(C)C)[C@H]2O)[C@](C)(OC)C[C@@H](C)C(=O)[C@H](C)[C@H]2N(CCCCn3cnc(-c4cccnc4)c3)C(=O)O[C@]12C`, the “activity, negative = inhibition” value is -0.484%.
Take `Nc1nc(OC(c2ccc(-c3cccc(F)c3)cc2)C(F)(F)F)cc(-c2ccc(C[C@@H](N)C(=O)O)cc2)n1` (stereo not given in full): the result was inactive.
For `Cc1ccc(NS(=O)(=O)c2cccc(C#N)c2)c2[nH]cc(C#N)c12`, the result was inactive.
For the compound `C[C@]12CCC3[C@@H](CC[C@H]4NC(=O)C=C[C@]34C)[C@@H]1CC[C@@H]2C(=O)Nc1cc(C(F)(F)F)ccc1C(F)(F)F` (stereo not given in full), the Potency result is “inactive”.
For the compound `CC(=O)Nc1cc(Oc2ccc3c(nc(Nc4ccc(F)cc4F)n3C)c2C)ccn1`, the result was inactive.
In the case of `C[C@@H]1[C@H](O)[C@@H](C)/C=C/C=C/C=C/C=C/C=C/C=C/C=C/[C@H](O[C@@H]2O[C@H](C)[C@@H](O)[C@H](N)[C@@H]2O)C[C@@H]2O[C@](O)(C[C@@H](O)C[C@@H](O)[C@H](O)CC[C@@H](O)C[C@@H](O)CC(=O)O[C@H]1C)C[C@H](O)[C@H]2C(=O)O`, the “activity, negative = inhibition” value is 3.4%.
Regarding `C=C1C(=O)O[C@H]2C[C@H](C)C(/C=C/C(C)=O)=CC[C@H]12`, the outcome was inactive.
Consider `CCOC(=N)c1nc2ccc3ncnc(Nc4cc(F)c(F)cc4Cl)c3c2s1`, for which the “activity, negative = inhibition” value is -14%.
Regarding `O=C1OC2(CCC(C(=O)Nc3ccn(-c4ccccc4F)n3)CC2)c2cnccc21` (stereo not given), the result was inactive.
In the case of `C[C@H](NC(=O)[C@H]1NCC[C@@H]1O)c1ccc(-c2noc(CCC3CCCC3)n2)cc1`, the “activity, negative = inhibition” value was -18.1%.
`CCN(C(=O)c1ccccc1OC)c1cc2c(cc1N1CCNC[C@H]1C)n(C)c(=O)n2C`: the outcome was inactive.
The same measure, in the same setting: as for `CCNCCS(=O)(=O)NC[C@@]1(c2ccccc2)SC(NC(=O)C(C)(C)C)=NN1C(=O)C(C)(C)C`, the entry is “inactive”.
On to `CCCN(CCC)C(=O)C1=Cc2ccc(-c3ccc(C(=O)N4CCCC4)cc3)cc2N=C(N)C1`, for which the “activity, negative = inhibition” value was 0.303%.
Turning to `CCOc1cc(/C=C2/C(=O)N(c3ccccc3)N=C2C)cc(Cl)c1OCC(=O)OC`, the result was inactive.
Take `CN(C)C[C@@H]1CCn2cc(c3ccccc32)C2=C(C(=O)NC2=O)c2cn(c3ccccc23)CCO1`: the “activity, negative = inhibition” value is -0.182%.
The same measure, in the same setting: as for `CC1(N)CCN(c2cnc(-c3cccc(Cl)c3Cl)c(N)n2)CC1`, the figure is 3.33% [at 27.7 µM].
Consider `CC1(C)CCC2(CC1)N[C@@H](C(=O)N[C@@H]1CC[C@@H](C(N)=O)OC1)[C@H](c1ccnc(Cl)c1F)[C@]21C(=O)Nc2cc(Cl)ccc21`, for which the “outcome” value was “inactive [at 27.7 µM]”.
The same measure, in the same setting: as for `O=C(C[C@@H]1C/C=C\CCC(=O)O[C@H](c2ccccc2)CNC1=O)NCc1ccc(Cl)cc1`, the entry is “inactive”.
Still for that read-out and setting: as for `CC(C)NCCCn1c(Sc2cc(Cl)cc(Cl)c2)nc2c(N)ncnc21`, the entry is “inactive”.
Regarding `OC1CCC([C@H](O)C[C@H]2c3c(F)cccc3-c3cncn32)CC1` (stereo not given in full), the outcome was inactive.
Turning to `N[C@@H]1CN(c2c(F)cc3c(=O)c(C(=O)O)cn([C@@H]4C[C@@H]4F)c3c2Cl)CC12CC2`, the outcome was inactive.
In the case of `CCN(CC)CCNc1ccc(C)c2sc3ccccc3c(=O)c12`, the “activity, negative = inhibition” value was -12%.
The same measure, in the same setting: as for `CCCNC(=O)[C@H]1O[C@@H]1C(=O)N[C@H](C(=O)N1CCC[C@H]1C(=O)OC)C(C)CC` (stereo not given in full), the figure is 2.5%.
For `CNc1nc(-c2ccc3c(N)n[nH]c3c2)cc(N2C[C@@H](C(=O)NC3CCCCC3)CC[C@H]2C)n1`, the outcome was inactive.

Values taken from PubChem BioAssay (NCATS).
